The source made the active and inactive calls. Entries that show only a call come without a potency. Calls come from the whole dose curve; as a rule, active = well fitted curve in the direction sought with a large enough effect in the repeat runs; inconclusive = weak or mixed curves; inactive = flat fitted curve, though single readings scatter.
assay: qHTS assay to test for compound auto fluorescence at 590 nm (red) in HEK293 cells (AID 720679); settings: red autofluorescence 540/590 nm; series mostly up to 46 µM
From the text: National Center for Advancing Translational Sciences [NCATS]
NIH Chemical Genomics Center [NCGC]
U.S. Environmental Protection Agency [EPA]
National Institutes of Environmental Health Sciences [NIEHS]
National Toxicology Program [NTP]
U.S. Food and Drug Administration [FDA]
Compound auto fluorescence often interferes with screening of the compound library against various biological targets and signaling pathways. Some of these compounds may have fluorophoric properties. Such properties may interfere with the assay outputs resulting in false positives and/or negatives. To decrease such complications and ensure the compound activities are relevant in terms of biological response, the Tox21 10K compound library was screened for auto fluorescence.
From the fluorophores used as reporter signals in our screening assays, the auto fluorescence equivalencies of compounds against three fluorophores have been evaluated: Triamterene, Fluorescein and Rose Bengal sodium for blue, green and red fluorescence, respectively. The fluorescence intensities were measured using Excitation/Emission wavelengths at 405/460nm, 485/535nm and 540/590nm for blue, green and red labels, respectively. This assay includes the red fluorescence data.
Tox21 Assay Protocol Summary:
2,000 HEK293 cells in 5 uL of culture medium containing 10% dialyzed FBS per well were dispensed into black wall/clear bottom 1536-well plates using a Multidrop Combi Dispenser (Thermo Scientific). The assay plates were incubated for 4-5 hr at 37C to allow cell attachment to the well bottom, followed by the transfer of 23 nL compound or DMSO vehicle by a pintool work station (Kalypsys, San Diego, CA). After the assay plates were incubated overnight at 37C and 5% CO2, fluorescence intensities in the assay plates were measured by an Envision (PerkinElmer, Shelton, CT) plate reader using three labels for measuring blue, green and red fluorescence at […] 460, 535 and 590nm respectively.

Row | Structure (SMILES) | Potency
1 | CN1CCN2c3ncccc3Cc3ccccc3C2C1 (stereo not given) | inactive
2 | COc1ccc2c(=O)c(C)c(-c3ccccc3)oc2c1CN(C)C | inactive
3 | CN[C@@H]1[C@@H](O)[C@@H](O[C@@H]2[C@@H](O)[C@H](OC3OC(CN)=CCC3N)[C@@H](N)C[C@H]2N)OC[C@]1(C)O (stereo not given in full) | inactive
4 | Clc1cc(Cl)c(OCC#CI)cc1Cl | inactive
5 | CCNC(=O)[C@@H]1CCCN1C(=O)[C@H](CCCN=C(N)N)NC(=O)[C@H](CC(C)C)NC(=O)[C@@H](Cc1c[nH]c2ccccc12)NC(=O)[C@H](Cc1ccc(O)cc1)NC(=O)[C@H](CO)NC(=O)[C@H](Cc1c[nH]c2ccccc12)NC(=O)[C@H](Cc1cnc[nH]1)NC(=O)[C@@H]1CCC(=O)N1 | inactive
6 | CC1(C)N=C(N)N=C(N)N1c1ccc(Cl)cc1 | inactive
7 | O=C(O)C1CCCN1 (stereo not given) | inactive
8 | CCC(=O)Oc1ccc2c(c1)CC[C@@H]1[C@@H]2CC[C@]2(C)[C@@H](OC(=O)CC)CC[C@@H]12 | inactive
9 | CCCCCc1ccc(C)cc1O | inactive
10 | C#C[C@]1(O)CC[C@H]2[C@@H]3CCC4=CCCC[C@@H]4[C@H]3C(=C)C[C@@]21CC | inactive
11 | CN1[C@@H]2CCC[C@H]1CC(NC(=O)c1nn(C)c3ccccc13)C2 (stereo not given in full) | inactive
12 | C[C@H](CCCC(C)(C)O)[C@H]1CC[C@H]2[C@@H]3CC=C4C[C@@H](O)CC[C@]4(C)[C@H]3CC[C@]12C | inactive
13 | CO/N=C(\C(=O)N[C@@H]1C(=O)N2C(C(=O)O)=C(CSC(=O)c3ccco3)CS[C@H]12)c1csc(N)n1 | inactive
14 | COc1c(O[C@@H]2O[C@H](CO)[C@@H](O)[C@H](O)[C@H]2O)cc2c(c1OC)-c1ccc(SC)c(=O)cc1[C@@H](NC(C)=O)CC2 | inactive
15 | N#CC(c1ccc(Cl)cc1)c1c(Cl)cc(-n2ncc(=O)[nH]c2=O)cc1Cl (stereo not given) | inactive
16 | CC(=O)[C@@]1(O)CC[C@H]2[C@@H]3C=C(Cl)C4=CC(=O)[C@@H]5C[C@@H]5[C@]4(C)[C@H]3CC[C@@]21C | inactive
17 | CNC[C@@H]1CC[C@@H](N)[C@@H](O[C@H]2[C@H](O)[C@@H](O[C@H]3OC[C@](C)(O)[C@H](NC)[C@H]3O)[C@H](N)C[C@@H]2N)O1 | inactive
18 | CN1CCN(CCCN2c3ccccc3Sc3ccccc32)CC1 | inactive
19 | C#C[C@]1(O)CC[C@H]2[C@@H]3CCC4=C(CCC(=O)C4)[C@H]3CC[C@@]21C | inactive
20 | CC(C)CN(C[C@@H](O)[C@H](Cc1ccccc1)NC(=O)O[C@@H]1CCOC1)S(=O)(=O)c1ccc(N)cc1 | inactive

Row | Structure (SMILES) | Potency
21 | NCc1ccccc1CC(=O)N[C@@H]1C(=O)N2C(C(=O)O)=C(CSc3nnnn3CC(=O)O)CS[C@H]12 | inactive
22 | CCOC(=O)COc1ccc2c(C)c(CCN(CC)CC)c(=O)oc2c1 | inactive
23 | CCOC(=O)[C@@H](N)CS | inactive
24 | O=C1N=C2SCCN2C(=O)C1Cc1ccc(Cl)cc1 (stereo not given) | inactive
25 | C[C@]12C=CC(=O)N[C@@H]1CC[C@@H]1[C@@H]2CC[C@]2(C)[C@@H](C(=O)Nc3cc(C(F)(F)F)ccc3C(F)(F)F)CC[C@@H]12 | inactive
26 | O=C(O)[C@H]1/C(=C/CO)O[C@@H]2CC(=O)N21 | inactive
27 | CCOC(=O)[C@H](CCc1ccccc1)N[C@H]1CCCN2CCC[C@@H](C(=O)O)N2C1=O | inactive
28 | CCCCOC(=O)C(=O)Nc1cccc(-c2nn[nH]n2)c1 | inactive
29 | CCN(CC)CCC(=O)N1c2ccccc2Sc2ccc(Cl)cc21 | inactive
30 | CC(C)(C)C(=O)OCOC(=O)[C@@H]1N2C(=O)[C@@H](N=CN3CCCCCC3)[C@H]2SC1(C)C | inactive
31 | NC(=S)N=Nc1ccc(NN=C(N)N)cc1 | inactive
32 | CC(C)(C)NC[C@H](O)COc1ccccc1C1CCCC1 | inactive
33 | CNC(=O)c1c(I)c(C(=O)NCC(=O)Nc2c(I)c(C(=O)O)c(I)c(C(=O)NCCO)c2I)c(I)c(N(C)C(C)=O)c1I | inactive
34 | Nc1nc2[nH]cc(CCc3ccc(C(=O)N[C@@H](CCC(=O)O)C(=O)O)cc3)c2c(=O)[nH]1 | inactive
35 | CCN(CC)CCC(=O)N1c2ccccc2Sc2ccc(C(F)(F)F)cc21 | inactive
36 | C[C@H](N)C(=O)N[C@@H](C)P(=O)(O)O | inactive
37 | CC[C@@H]1/C=C(\C)C[C@H](C)C[C@H](OC)[C@H]2O[C@@](O)(C(=O)C(=O)N3CCCC[C@H]3C(=O)O[C@H](/C(C)=C/[C@@H]3CC[C@@H](Cl)[C@H](OC)C3)[C@H](C)[C@@H](O)CC1=O)[C@H](C)C[C@@H]2OC | inactive
38 | CC(=O)OCC(=O)[C@@]12OC3(CCCC3)O[C@@H]1C[C@H]1[C@@H]3CCC4=CC(=O)C=C[C@]4(C)[C@@]3(F)[C@@H](O)C[C@@]12C | inactive
39 | CC1(C)[C@@H]2CC[C@@]1(C)[C@H](OC(=O)CSC#N)C2 | inactive
40 | CCCCC(C)(O)C/C=C/[C@H]1[C@H](O)CC(=O)[C@@H]1CCCCCCC(=O)OC (stereo not given in full) | inactive
